Here are results for 35 compounds from PubChem BioAssay.

Active and inactive are the calls of the source.
Note: test concentration not given here.

One assay can be described thus: basal MM1S mitochondrial membrane potential changes, profiling panel, cell-based, JC-1 fluorescence, 24 h, 100 nL compound (AID 1170). The settings on record: higher = more signal.
On to `[N-]=[N+]=NCc1ccccc1[C@H]1OC(c2ccc(OCCCO)cc2)=N[C@@]1(Cc1ccccc1N=[N+]=[N-])C(N)=O`, for which the z-score was -0.928.

`C=CCN1C(=O)[C@@]2(O[C@@H](CCO)[C@H]([Si](C)(C)c3ccc(OC)cc3)[C@H]2C)c2cc(N3CCCCC3=O)ccc21` yielded a z-score of -1.75.

In turn, `Cc1ccc(S[C@]2(C(=O)NCc3ccccc3)CC(=O)N(Cc3ccccc3C(F)(F)F)[C@@H]2c2ccc(CO)cc2I)cc1` came in with a z-score of -0.518.

Consider `C=C[C@H](C)[C@@H](OC(=O)Nc1ccc(SC)cc1)c1ccc(OCCO)cc1`, for which the z-score was -0.114.

With `CN(C)C(=O)[C@]1(CCS(=O)(=O)c2ccccc2)N=C(c2ccc(OCCCO)cc2)O[C@@H]1c1ccccc1CN=[N+]=[N-]`, the z-score is -0.776.

Consider `COC(=O)[C@]1(Cc2ccccc2N=[N+]=[N-])N=C(c2ccc(OCCCO)cc2)O[C@@H]1c1ccccc1CN=[N+]=[N-]`, for which the z-score was -2.61.

`COc1cccc(C)c1NC(=O)O[C@H]1[C@H](OC(=O)Nc2ccccc2)[C@@H](OC(=O)Nc2ccccc2)[C@@H](OC)O[C@@H]1CO` registered a z-score of 0.0418.

With `COCCCNC(=O)[C@@]1(c2ccc([N+](=O)[O-])cc2)CC(=O)N(C2CCCCC2)[C@@H]1c1ccc(CO)cc1I`, the z-score amounted to 0.106.

The nature of another assay: A549 lung cancer cell viability effects, profiling panel, resazurin fluorescence, 24 h, PK04 Diversity Set (AID 1171). The settings on record: higher = more signal, called active from +8 up or from −8 down.
In the case of `Cc1ccc(S(=O)(=O)N2[C@@H](c3ccccc3)C(C(=O)O)=C[C@H]2C(C)(C)C)cc1`, the z-score was -1.11 (inactive).

On to `C=C1C(=O)C=C2CN(C(=O)c3ccccc3)[C@@](Cc3ccc(F)cc3)(C(=O)OC)[C@@H]12`, for which the z-score is -7 (inactive).

Consider `COC(=O)[C@@]1(Cc2ccc(F)cc2)[C@H]2c3cc(C(=O)N4CCCC4)n(CCc4c[nH]c5cc(F)ccc45)c3C[C@H]2CN1C(=O)c1ccccc1`, for which the z-score is 0.339 (inactive).

Regarding `CCCCN1CC=CC23O[C@@H]4C=CCCOC(=O)C4[C@H]2C(=O)N(CCO)[C@@H]3C1=O` (stereo partly drawn), the z-score was -0.288 (inactive).

On to `Cc1ccc(S[C@]2(C(=O)NC3CC3)CC(=O)N(C3Cc4ccccc4C3)[C@@H]2c2ccc(CO)cc2I)cc1`, for which the z-score is 0.395 (inactive).

Regarding `C=CCOC(=O)[C@H]1[C@@H]2C(=O)O[C@@H](c3ccccc3)[C@@H](c3ccccc3)N2[C@@H](c2ccc(OCCOC(=O)[C@H]3C[C@H]4C(=O)NCC(=O)N4[C@H]3c3cccc(OCCO)c3)cc2)[C@]12C(=O)Nc1ccc(I)cc12`, the z-score was 0.592 (inactive).

As for `CC1(C)OB(/C=C\CC(OC(=O)c2ccncc2)c2ccccc2)OC1(C)C` (stereo not drawn), the z-score was 0.0383 (inactive).

Take `CC[C@@H](O[Si](C#C[Si](C(C)C)(C(C)C)C(C)C)(C(C)C)C(C)C)c1cn([C@H](CO)Cc2ccccc2)nn1`: the z-score was 0.194 (inactive).

Take `C=C[C@H](OC)[C@@H](O)c1ccc(OC)c(O)c1`: the z-score is -0.112 (inactive).

In the case of `CC(C)(C)OC(=O)CC[C@@]1(C(N)=O)N=C(c2ccc(OCCCO)cc2)O[C@@H]1c1ccccc1CN=[N+]=[N-]`, the z-score was 0.112 (inactive).

As for `COCCOC(=O)N1C(=O)[C@@]2(c3cc(C#CCNC(N)=O)ccc31)[C@H](c1ccc(O)cc1)N1[C@H](c3ccccc3)[C@H](c3ccccc3)OC(=O)[C@H]1[C@@H]2C(=O)N1CCc2cc(OC)c(OC)cc2C1`, the z-score was 0.0875 (inactive).

Regarding `COc1cc2c(cc1O)C(C)N(Cc1sc3ccccc3c1Cl)CC2` (stereo not drawn), the z-score is -0.205 (inactive).

Take `COCCOC(=O)N1C(=O)[C@@]2(c3cc(C#CCC(C(=O)OC)C(=O)OC)ccc31)[C@H](C(N)=O)[C@H]1C(=O)O[C@H](c3ccccc3)[C@H](c3ccccc3)N1[C@@H]2c1ccccc1OCCO`: the z-score was -0.175 (inactive).

Regarding `C[C@H]1C2[C@H](Cc3ccccc3)NC(=O)[C@]23C(=O)N[C@@H](Cc2ccccc2)C(=O)N2CCC[C@H]2C(=O)NC/C=C/CC/C=C/C3[C@@H]2O[C@]12C` (stereo partly drawn), the z-score is -0.0612 (inactive).

Consider `C[C@@]1([C@@H](NS(=O)(=O)c2cccc3cccnc23)c2ccc(-c3ccccc3)cc2)C[C@H]1C1CCCCC1`, for which the z-score is -0.892 (inactive).

For the compound `COc1ccc(CCNC(=O)[C@@H]2c3ccccc3C(=O)N(Cc3cc(F)cc(C(F)(F)F)c3)[C@H]2c2ccc(CO)cc2)cc1`, the z-score is 1.3 (inactive).

For `C=CC[C@H](O)c1ccc(O)c(F)c1`, the z-score was -0.396 (inactive).

For the compound `CC(C)N1CC=CC23O[C@@H]4/C=C\CCCOC(=O)C4[C@H]2C(=O)N(C(C)CO)[C@@H]3C1=O` (stereo partly drawn), the z-score is 0.753 (inactive).

Consider `C=CCOC(=O)[C@@H]1[C@H]2C(=O)O[C@H](c3ccccc3)[C@H](c3ccccc3)N2[C@H](c2ccc(OCCOC(=O)[C@H]3C[C@H]4C(=O)N[C@@H](CCCCN(C)C)C(=O)N4[C@H]3c3cccc(OCCO)c3)cc2)[C@@]12C(=O)Nc1ccccc12`, for which the z-score is 0.64 (inactive).

In the case of `COCCOC(=O)N1C(=O)[C@@]2(c3cc(C#CC4=CCCCC4)ccc31)[C@H](C(=O)N1CCCCCCC1)[C@H]1C(=O)O[C@H](c3ccccc3)[C@H](c3ccccc3)N1[C@@H]2c1ccccc1OCCO`, the z-score was 0.356 (inactive).

As to `CCCCCN1CC=CC23O[C@@H]4/C=C\CCCOC(=O)C4[C@H]2C(=O)N(CCO)[C@@H]3C1=O` (stereo partly drawn), the z-score is -0.231 (inactive).

Turning to `CC(C)N1C(=O)[C@@]2(Cc3ccccc31)c1ccccc1C(=O)N(Cc1ccccc1)[C@H]2c1ccc(CO)cc1`, the z-score was 0.247 (inactive).

Regarding `C=C(CC1([C@@H](NP(=O)(c2ccccc2)c2ccccc2)[C@H]2C[C@@H]2CCCC)CC1)c1cccc(OC)c1`, the z-score was 6.21 (inactive).

For the compound `CC[C@@H](O[Si](C#C[Si](C(C)C)(C(C)C)C(C)C)(C(C)C)C(C)C)c1cn(Cc2cccc(Cl)c2)nn1`, the z-score is 0.359 (inactive).

Turning to `COCCCNC(=O)[C@]1(Cc2ccccc2CN=[N+]=[N-])N=C(c2ccc(OCCCO)cc2)O[C@@H]1c1ccccc1N=[N+]=[N-]`, the z-score is -2.12 (inactive).

In the case of `COc1ccc([Si](C)(C)[C@H]2[C@H](CC(=O)N(CCO)Cc3ccccc3)O[C@@]3(C(=O)N(Cc4cccc(N5CCCCC5=O)c4)c4ccccc43)[C@@H]2C)cc1`, the z-score is -1.91 (inactive).

`C=C(/C=C\CNS(=O)(=O)c1ccc(C)cc1)[C@H](O)[C@H]1CCCN1S(=O)(=O)c1ccccc1[N+](=O)[O-]`: the z-score was 0.0403 (inactive).

As for `[N-]=[N+]=NCc1ccccc1[C@H]1OC(c2ccc(OCCCO)cc2)=N[C@@]1(Cc1ccccc1N=[N+]=[N-])C(N)=O`, the z-score is 0.85 (inactive).

Consider `C=CCN1C(=O)[C@@]2(O[C@@H](CCO)[C@H]([Si](C)(C)c3ccc(OC)cc3)[C@H]2C)c2cc(N3CCCCC3=O)ccc21`, for which the z-score was -2.04 (inactive).

For the compound `Cc1ccc(S[C@]2(C(=O)NCc3ccccc3)CC(=O)N(Cc3ccccc3C(F)(F)F)[C@@H]2c2ccc(CO)cc2I)cc1`, the z-score was 1.15 (inactive).

In the case of `C=C[C@H](C)[C@@H](OC(=O)Nc1ccc(SC)cc1)c1ccc(OCCO)cc1`, the z-score was -0.505 (inactive).

On to `CN(C)C(=O)[C@]1(CCS(=O)(=O)c2ccccc2)N=C(c2ccc(OCCCO)cc2)O[C@@H]1c1ccccc1CN=[N+]=[N-]`, for which the z-score was 1.09 (inactive).

For the compound `COC(=O)[C@]1(Cc2ccccc2N=[N+]=[N-])N=C(c2ccc(OCCCO)cc2)O[C@@H]1c1ccccc1CN=[N+]=[N-]`, the z-score was -2.26 (inactive).

On to `COc1cccc(C)c1NC(=O)O[C@H]1[C@H](OC(=O)Nc2ccccc2)[C@@H](OC(=O)Nc2ccccc2)[C@@H](OC)O[C@@H]1CO`, for which the z-score was -3.49 (inactive).

Take `COCCCNC(=O)[C@@]1(c2ccc([N+](=O)[O-])cc2)CC(=O)N(C2CCCCC2)[C@@H]1c1ccc(CO)cc1I`: the z-score is 1.38 (inactive).
